The text below walks through data of PubChem BioAssay (NCATS).

Experiment [1] deals with CRL-7250. Kind of experiment: Cytotoxic Profiling of Annotated Libraries Using Quantitative High-Throughput Screening (AID 1296008). Also: nearly all actives have a fitted effect of over 60% in size. Particulars: Five cell lines viability, CellTiter-Glo ATP luminescence, 48-72 h; max response: stronger effect = lower value. In a few lines: (§1)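 Cytotoxicity was measured as CellTiter-Glo ATP luminescence, read after 10 min at room temperature. Compound treatment of the cells lasted 48 or 72 hr at 37 degrees Celsius in a qHTS format.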
In general terms: Cellular ATP, detected with luciferase, serves as a proxy for viable cell number.

For experiment [2], the system named is HEK293. The experiment is described as above. To be noted: Five cell lines viability, CellTiter-Glo ATP luminescence, 48-72 h; max response: stronger effect = lower value. In a few lines: as §1

SMILES strings stand for the structures. Records with an inconclusive call do not appear. Unmarked numbers belong to inactive results. Calls of active or inactive are those of the source. Calls follow the shape of the dose curve; as a rule, active = well fitted inhibition curve with a large enough effect; inconclusive = small, poorly fitted or top-dose-only effect; inactive = flat fitted curve, though single readings scatter.
% is scaled to controls: 0 for no effect and ±100 for the full control effect; potency is read from the fitted curve at half-maximal effect.

Take `Cc1ccc(C(=O)N(CCCN)C(c2oc3cc(Cl)ccc3c(=O)c2Cc2ccccc2)C(C)C)cc1` (stereo not given): the max response in experiment [1] was -42.6%; in experiment [2] it was -125%.
Consider `CC(=O)OC[C@@]12C(=O)C[C@@H](C)[C@]3(C[C@@H](c4ccoc4)O[C@H]3OC(C)=O)[C@H]1CCC[C@]21CO1`, for which the max response in experiment [1] was -15.6%; in experiment [2], -5.69%.
Consider `C=C1CC[C@@H]2[C@@](C)(CO[C@@H]3O[C@H](CO)C(O)[C@H](O)C3O)[C@H](O)CC[C@@]2(C)[C@@H]1CC/C(C)=C/CO` (stereo not given in full), for which the result in experiment [1] was inactive. In addition, the max response in experiment [2] is 1.32%.
`C=C(C(=O)O)C1CCC2(C)CCC(O)C(=C)C2C1` (stereo not given): the values for the max response in experiment [1] and in experiment [2] were -9.49% and -0.847%, respectively.
The matching figures for `CC12CCC(C(OC3OC(COC4OCC(O)(CO)C4O)C(O)C(O)C3O)C1)C(C)(C)O2` (stereo not given): 2.4% and -9.12%.
As to `C[C@H](O)[C@H](O)/C=C/c1cccc(O)c1CO`, the max response in experiment [1] is -1.75%; in experiment [2], -4.7%.
The matching figures for `OC[C@H]1O[C@@H](OC(CCCCc2ccc(O)cc2)CCc2ccc(O)cc2)[C@H](O)[C@@H](O)[C@@H]1O` (stereo not given in full): -35.2% and -49.4%.
Consider `CC(C)CC(=O)OC1OC=C(CO[C@@H]2O[C@H](CO)[C@@H](O)[C@H](O)[C@H]2O)C2CC(O)C(O)(CO)C12` (stereo not given in full), for which the max response is 3.01% in experiment [1] and -1.23% in experiment [2].
On to `C=C[C@]1(C)C=C2CCC3C(C)(CCC[C@@]3(C)C(=O)O)C2CC1` (stereo not given in full), for which, in experiment [1], the molecule was called inactive. Besides, the max response in experiment [2] is 0.507%.
`C[C@@H]1C(=O)OC[C@H]2C(C(=O)O)=C[C@@H]3CC(C)(C)C[C@]312`: in experiment [1], the outcome was inactive. Further, the max response in experiment [2] is 4.25%.
As to `COC(=O)Cc1cc2c(c([N+](=O)[O-])c1)N(C(=O)CC[C@H](N)C(=O)O)CC2`, the max response in experiment [1] was -4.18%; in experiment [2], -4.25%.
Regarding `CC(C)(C)NS(=O)(=O)c1cncc(-c2cc(F)c3nc(N)nn3c2)c1`, in experiment [1], the molecule was classed as inactive. Also, the max response in experiment [2] was -1.27%.
On to `CCOc1ccc2nc(SCCN3CCOCC3)[nH]c2c1`, for which the max response in experiment [1] is -3.31%; in experiment [2], -19.2%.
Regarding `CC(=O)N[C@H]1[C@H](O[C@H]2CC[C@@]3(C)C(CC[C@]4(C)C3CC=C3[C@@H]5CC(C)(C)CC[C@]5(C(=O)OC5OCC(O)C(O)C5O)CC[C@]34C)C2(C)C)O[C@H](COC2OC(C)C(O)C(OC3OC(C)C(O)C(O)C3O)C2O)[C@@H](O)[C@@H]1O` (stereo not given in full), the values for the max response in experiment [1] and in experiment [2] were -6.06% and -2.57%, respectively.
As to `COc1cc(C(=O)OC[C@H]2O[C@@H](Oc3ccccc3/C=C/C(=O)O)[C@H](O)[C@@H](O)[C@@H]2O)cc(OC)c1OC`, the max response was -2.66% in experiment [1] and -0.285% in experiment [2].
As to `O=C(CSc1nc2c(c(=O)n1-c1ccccc1)SCC2)Nc1ccc(-c2ccccc2)cn1`, the Potency was 231 nM (active) in experiment [1] and 41.1 nM (active) in experiment [2].
With `COC(C(=O)N1Cc2[nH]nc(NC(=O)c3ccc(N4CCN(C)CC4)cc3)c2C1)c1ccccc1` (stereo not given), the Potency in experiment [1] was 1840 nM (active); in experiment [2] it was 1640 nM (active).
In the case of `COC(=O)c1cc(OC)c(O[C@@H]2O[C@@H](C)[C@H](O)[C@@H](O)[C@H]2O)c(OC)c1`, in experiment [1], the outcome was inactive. Besides, the max response in experiment [2] is -6.73%.
In the case of `COC(=O)[C@H](O)[C@H]1C(C)(C)[C@H](OC(=O)C(C)C)[C@@]2(O)C(=O)[C@]1(C)C1CC[C@]3(C)C(CC(=O)O[C@H]3c3ccoc3)[C@]13O[C@@H]32` (stereo not given in full), the figures for the max response in experiment [1] and in experiment [2] were -16.9% and -5.39%, respectively.
The corresponding values for `C=C1C(=O)O[C@H](CCC)[C@H]1C(=O)O` are 3.05% and -3.38%.
The corresponding values for `COc1ccccc1Oc1ccc(N(Cc2cccnc2)S(=O)(=O)CC(F)(F)F)cc1` are -7.01% and 4.88%.
Consider `COc1cc(C(=O)NC2CCN(C)CC2)ccc1Nc1ncc2c(n1)N(C1CCCC1)CC(F)(F)C(=O)N2C`, for which the Potency is 2310 nM (active) in experiment [1] and 14.6 nM (active) in experiment [2].
With `CC1(C)CC[C@]2(C(=O)O)CC[C@]3(C)C(=CCC4[C@@]5(C)C[C@@H](O)[C@H](O)C(C)(C)C5CC[C@]43C)C2C1` (stereo not given in full), the outcome in experiment [1] and in experiment [2] was inactive.
Take `CC1(O)CCCC2(C)C1CCC13CC(CO)C(CCC12)C3` (stereo not given): the max response was -2.17% in experiment [1] and -21.4% in experiment [2].
The matching figures for `Nc1ncnc2c([C@@H]3N[C@H](CO)[C@@H](O)[C@H]3O)c[nH]c12`: -1.11% and 1.17%.
